{"source": "PubChem BioAssay", "data": [{"assay": "small-molecule binders of probe aNOTCH3, primary screen, biochemical, small-molecule microarray, 635/667 nm fluorescence (AID 1120);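 note: probe is a biotin-tagged antibody raised against NOTCH3 rather than NOTCH3 protein; score merges spot fluorescence near 667 nm with spot signal to noise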", "conditions": "higher = more signal", "values": [{"smiles": "O=C1O[C@@H](c2ccccc2)[C@@H](c2ccccc2)N2[C@@H](c3ccc(OCCO)cc3)[C@]3(C(=O)Nc4ccc(C#CC5=CCCCC5)cc43)[C@@H](C(=O)N3CCCCCCC3)[C@H]12", "composite z-score": 1.87}, {"smiles": "CN1C(=O)C2C=CC(C(O)c3ccccc3)N(N3CCCCC3)C2C1=O", "note": "(stereo not given)", "composite z-score": 0.237}, {"smiles": "C[C@H]1C2[C@H](Cc3ccccc3)NC(=O)[C@]23C(=O)NCC(=O)N2CCC[C@H]2C(=O)NC/C=C/CCC/C=C/C3[C@@H]2O[C@]12C", "note": "(stereo not given in full)", "composite z-score": -0.136}, {"smiles": "NC(=O)NCC#Cc1ccc2c(c1)[C@]1(C(=O)N2)[C@H](C(=O)O)[C@H]2C(=O)O[C@H](c3ccccc3)[C@H](c3ccccc3)N2[C@@H]1c1ccc(O)cc1", "composite z-score": 0.207}, {"smiles": "O=C(O)C1N=C(c2ccc(OCCCO)cc2)N(c2ccccc2)O1", "note": "(stereo not given)", "composite z-score": 0.0967}, {"smiles": "CN(C)CCCCCCNC(=O)[C@@H]1C[C@@H]2C(=O)N[C@@H](CCCC[N+](C)(C)C)C(=O)N2[C@@H]1c1ccc(O)cc1", "composite z-score": 0.164}, {"smiles": "O=C1OCC=C[C@H]2OC34C=CCN(CCN5CCOCC5)C(=O)[C@H]3N(CCO)C(=O)[C@@H]4[C@@H]12", "note": "(stereo not given in full)", "composite z-score": -0.0221}, {"smiles": "CS(=O)(=O)CCOC(=O)C1=CC(CCCO)=CC(C2CC2)N(Cc2cc3c(cc2Br)OCO3)C=C1C(=O)OCCS(C)(=O)=O", "note": "(stereo not given)", "composite z-score": -0.0573}, {"smiles": "CCCC=C(CCC)[C@@H](NS(=O)(=O)c1ccc(Cl)cc1)c1ccc(C(=O)OC)cc1", "composite z-score": -0.0111}, {"smiles": "[N-]=[N+]=Nc1ccccc1C[C@@]1(C(=O)N2CCCCC2)N=C(c2ccc(OCCCO)cc2)O[C@@H]1c1ccccc1N=[N+]=[N-]", "composite z-score": 0.384}, {"smiles": "O=C1O[C@H](c2ccccc2)[C@H](c2ccccc2)N2[C@H]1[C@@H](C(=O)NC[C@H](O)c1ccccc1)[C@]1(C(=O)Nc3ccc(C#CC4=CCCCC4)cc31)[C@H]2c1ccccc1OCCO", "composite z-score": 0.0527}, {"smiles": "C=CCC(OC(C)=O)[C@@H]1[C@@H](N(Cc2cc3ccccc3o2)C(=O)Cc2ccc(OC)cc2)c2cc(OCCCO)ccc2N1C(=O)c1ccc2ccccc2c1", "note": "(stereo not given in full)", "composite z-score": -0.0485}, {"smiles": "O=C1[C@H]2C=C(I)[C@H](C[C@@H]2OCCCCO)[C@@]12CO2", "composite z-score": -0.0057}, {"smiles": "[N-]=[N+]=Nc1ccccc1C[C@]1(C(=O)NCC(O)CO)N=C(c2ccc(OCCCO)cc2)O[C@H]1c1ccccc1", "note": "(stereo not given in full)", "composite z-score": 0.298}, {"smiles": "O=C1O[C@H](c2ccccc2)[C@H](c2ccccc2)N2[C@H]1[C@@H](C(=O)NC[C@H](O)c1ccccc1)[C@]1(C(=O)Nc3ccccc31)[C@H]2c1ccc(O)cc1", "composite z-score": -0.0328}, {"smiles": "CCN(CC)c1ccc(N2CC=CC34O[C@@H]5C=CCOC(=O)[C@@H]5[C@H]3C(=O)N(CCCCCCO)[C@@H]4C2=O)cc1", "note": "(stereo not given in full)", "composite z-score": -0.126}, {"smiles": "CC1CC/C=C\\[C@H]2OC34C=CCN(c5ccc6ccccc6c5)C(=O)[C@H]3N(CCO)C(=O)[C@@H]4C2C(=O)O1", "note": "(stereo not given in full)", "composite z-score": -0.19}, {"smiles": "CC=CC(O)C1C=CC2C(=O)N(C)C(=O)C2N1N(c1ccccc1)c1ccccc1", "note": "(stereo not given)", "composite z-score": 0.0864}, {"smiles": "CCOC(=O)C1=CCC(c2ccc(F)cc2)N(S(=O)(=O)c2ccc(C)cc2)C1", "note": "(stereo not given)", "composite z-score": 0.0351}, {"smiles": "O=C1C2C=CC(C(O)C=Cc3ccc([N+](=O)[O-])cc3)N(Nc3ccccc3F)C2C(=O)N1c1ccccc1", "note": "(stereo not given)", "composite z-score": 0.127}, {"smiles": "C=CCN1Cc2ccccc2[C@@H]2OC(c3ccc(OCCCO)cc3)=N[C@]2(CCS(=O)(=O)c2ccccc2)C1=O", "composite z-score": 0.233}, {"smiles": "O=C(CS)NCCCCCNC(=O)[C@H]1C[C@H]2C(=O)NCC(=O)N2[C@H]1c1ccc(O)cc1", "composite z-score": -0.372}, {"smiles": "[N-]=[N+]=NCc1ccccc1[C@@H]1OC(c2ccc(OCCCO)cc2)=N[C@]1(CCS(=O)(=O)c1ccccc1)C(N)=O", "composite z-score": 0.369}, {"smiles": "C=CCN1C(=O)[C@]2(Cc3ccccc3)N=C(c3ccc(OCCCO)cc3)O[C@@H]2c2ccccc21", "composite z-score": 0.143}, {"smiles": "O=C1OCCC/C=C\\[C@H]2OC34C=CCN(c5ccc6ccccc6c5)C(=O)[C@H]3N(CCCCCO)C(=O)[C@@H]4C12", "note": "(stereo not given in full)", "composite z-score": -0.295}, {"smiles": "CCOc1cc(C(O)C2C=CC3C(=O)N(c4ccccc4)C(=O)C3N2Nc2ccc(C(C)C)cc2)ccc1O", "note": "(stereo not given)", "composite z-score": 0.15}, {"smiles": "[N-]=[N+]=Nc1ccccc1C[C@]1(C(=O)N2CCCCC2)COC(c2ccc(OCCCO)cc2)=N1", "composite z-score": 0.176}, {"smiles": "C=C(C(=O)CC[C@H](OC(C)=O)c1ccccc1OCCO)C(C)C", "composite z-score": 0.029}, {"smiles": "Cc1ccc(S[C@]2(C(=O)O)CC(=O)N(C(C)C)[C@@H]2c2ccc(CO)cc2)cc1", "composite z-score": -0.139}, {"smiles": "CN(C)C(=O)[C@]1(Cc2ccccc2)N=C(c2ccc(OCCCO)cc2)O[C@@H]1c1ccccc1N=[N+]=[N-]", "composite z-score": 0.23}]}]}
